Measurements: paper PMC11006913
Residue numbers refer to the chain shown, from its start.

How the values were obtained:
Assay in all cases: PBM; 200 nM protein, PBS
Details in all cases: dsDNA, one strand shown
NKX2-5 [1] = biological target: NKX2-5 (Homo sapiens, UniProt P52952 125-210, R139K)
NKX2-6 [2] = biological target: T1, NKX2-6 (Homo sapiens, UniProt A6NCS4 118-204, R150C)
T1 sequence: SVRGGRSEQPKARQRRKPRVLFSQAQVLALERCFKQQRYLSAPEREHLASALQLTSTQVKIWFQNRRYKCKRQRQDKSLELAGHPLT

NKX2-6 [3] = biological target: T2, NKX2-6 (Homo sapiens, UniProt A6NCS4 118-204)
T2 sequence: T1 sequence with C33R

NKX2-4 = biological target: T3, NKX2-4 (Homo sapiens, UniProt Q9H2Z4 175-261, R246Q)
T3 sequence: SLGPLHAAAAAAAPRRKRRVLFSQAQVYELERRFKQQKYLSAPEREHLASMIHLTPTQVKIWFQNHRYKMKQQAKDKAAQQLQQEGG

NKX2-6 [4] = biological target: T4, NKX2-6 (Homo sapiens, UniProt A6NCS4 118-204, F151L)
T4 sequence: T1 sequence with C33R, F34L

NKX2-5 [5] = biological target: NKX2-5 (Homo sapiens, UniProt P52952 125-210)
Sequence of NKX2-5 (Homo sapiens, UniProt P52952 125-210) (P52952 125-210): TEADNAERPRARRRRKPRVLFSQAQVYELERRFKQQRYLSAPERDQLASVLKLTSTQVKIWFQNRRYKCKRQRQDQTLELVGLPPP

MSX2 [6] = biological target: MSX2 (Homo sapiens, UniProt P35548 130-214, R199I)
Sequence of MSX2 (Homo sapiens, UniProt P35548 130-214, R199I) (P35548 130-214 R199I): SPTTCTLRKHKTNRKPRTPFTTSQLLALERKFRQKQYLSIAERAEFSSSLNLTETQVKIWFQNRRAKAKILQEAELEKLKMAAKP

ALX3 [7] = biological target: ALX3 (Homo sapiens, UniProt O95076 139-225, N203Q)
Sequence of ALX3 (Homo sapiens, UniProt O95076 139-225, N203Q) (O95076 139-225 N203Q): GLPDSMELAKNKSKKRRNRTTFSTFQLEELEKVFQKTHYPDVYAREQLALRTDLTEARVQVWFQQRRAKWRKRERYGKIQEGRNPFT

MSX2 [8] = biological target: MSX2 (Homo sapiens, UniProt P35548 130-214)
Sequence of MSX2 (Homo sapiens, UniProt P35548 130-214) (P35548 130-214): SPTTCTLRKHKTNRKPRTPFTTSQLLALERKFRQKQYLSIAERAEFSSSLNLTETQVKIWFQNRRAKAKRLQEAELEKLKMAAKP

ALX3 [9] = biological target: ALX3 (Homo sapiens, UniProt O95076 139-225)
Sequence of ALX3 (Homo sapiens, UniProt O95076 139-225) (O95076 139-225): as the sequence (O95076 139-225 N203Q) above, with Q65N counted along it

ALX3 [10] = biological target: ALX3 (Homo sapiens, UniProt O95076 139-225, L168Q)
Sequence of ALX3 (Homo sapiens, UniProt O95076 139-225, L168Q) (O95076 139-225 L168Q): as the sequence (O95076 139-225 N203Q) above, with L30Q, Q65N counted along it

ALX3 [11] = biological target: ALX3 (Homo sapiens, UniProt O95076 139-225, L168V)
Sequence of ALX3 (Homo sapiens, UniProt O95076 139-225, L168V) (O95076 139-225 L168V): as the sequence (O95076 139-225 N203Q) above, with L30V, Q65N counted along it

MSX2 [12] = biological target: MSX2 (Homo sapiens, UniProt P35548 130-214, F161Y)
Sequence of MSX2 (Homo sapiens, UniProt P35548 130-214, F161Y) (P35548 130-214 F161Y): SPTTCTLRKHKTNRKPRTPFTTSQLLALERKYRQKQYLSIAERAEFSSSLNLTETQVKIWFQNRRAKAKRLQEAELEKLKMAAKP

ALX3 [13] = biological target: ALX3 (Homo sapiens, UniProt O95076 139-225, N203S)
Sequence of ALX3 (Homo sapiens, UniProt O95076 139-225, N203S) (O95076 139-225 N203S): as the sequence (O95076 139-225 N203Q) above, with Q65S counted along it

NKX3-2 [14] = biological target: NKX3-2 (Homo sapiens, UniProt P78367 192-278, P234S)
Sequence of NKX3-2 (Homo sapiens, UniProt P78367 192-278, P234S) (P78367 192-278 P234S): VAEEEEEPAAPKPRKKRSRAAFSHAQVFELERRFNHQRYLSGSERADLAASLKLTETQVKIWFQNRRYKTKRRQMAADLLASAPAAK

NKX3-2 [15] = biological target: NKX3-2 (Homo sapiens, UniProt P78367 192-278)
Sequence of NKX3-2 (Homo sapiens, UniProt P78367 192-278) (P78367 192-278): as the sequence (P78367 192-278 P234S) above, with S43P counted along it

Sequence of NKX2-5 (Homo sapiens, UniProt P52952 125-210, R139K) (P52952 125-210 R139K): as the sequence (P52952 125-210) above, with R15K counted along it

In the case of CACTTGTA, the binding signal (NKX2-5 [1]) is reported as 12.5 upbm affinity estimate (log intensity, higher = more binding, comparable within an allelic series), the binding signal (NKX2-6 [2]) is reported as 11.6 upbm affinity estimate (log intensity, higher = more binding, comparable within an allelic series) and the binding signal (NKX2-6 [3]) is reported as 13.4 upbm affinity estimate (log intensity, higher = more binding, comparable within an allelic series). The binding signal (NKX2-4) was 12.9 upbm affinity estimate (log intensity, higher = more binding, comparable within an allelic series), the binding signal (NKX2-6 [4]) was 10.7 upbm affinity estimate (log intensity, higher = more binding, comparable within an allelic series) and the binding signal (NKX2-5 [5]) was 12.3 upbm affinity estimate (log intensity, higher = more binding, comparable within an allelic series).

With CCGACGCA the binding signal (NKX2-5 [1]) was 8.78 upbm affinity estimate (log intensity, higher = more binding, comparable within an allelic series), the binding signal (MSX2 [6]) was 9.38 upbm affinity estimate (log intensity, higher = more binding, comparable within an allelic series) and the binding signal (ALX3 [7]) was 7.72 upbm affinity estimate (log intensity, higher = more binding, comparable within an allelic series). The binding signal (MSX2 [8]) was 9.17 upbm affinity estimate (log intensity, higher = more binding, comparable within an allelic series), the binding signal (ALX3 [9]) was 7.54 upbm affinity estimate (log intensity, higher = more binding, comparable within an allelic series) and the binding signal (ALX3 [10]) was 7.69 upbm affinity estimate (log intensity, higher = more binding, comparable within an allelic series). The binding signal (ALX3 [11]) was 7.71 upbm affinity estimate (log intensity, higher = more binding, comparable within an allelic series), the binding signal (MSX2 [12]) was 9.25 upbm affinity estimate (log intensity, higher = more binding, comparable within an allelic series) and the binding signal (ALX3 [13]) was 7.75 upbm affinity estimate (log intensity, higher = more binding, comparable within an allelic series). The binding signal (NKX2-5 [5]) was 8.7 upbm affinity estimate (log intensity, higher = more binding, comparable within an allelic series).

AGTCCTTA was tested, and the binding signal (NKX2-5 [1]) was 11.3 upbm affinity estimate (log intensity, higher = more binding, comparable within an allelic series), the binding signal (NKX2-6 [2]) was 10.8 upbm affinity estimate (log intensity, higher = more binding, comparable within an allelic series) and the binding signal (NKX2-5 [5]) was 11.2 upbm affinity estimate (log intensity, higher = more binding, comparable within an allelic series).

CGACTGGC was tested, and the binding signal (NKX2-5 [1]) was 8.66 upbm affinity estimate (log intensity, higher = more binding, comparable within an allelic series), the binding signal (NKX2-6 [2]) was 9.39 upbm affinity estimate (log intensity, higher = more binding, comparable within an allelic series) and the binding signal (NKX2-5 [5]) was 8.72 upbm affinity estimate (log intensity, higher = more binding, comparable within an allelic series).

ACTAAGTG was tested, and the binding signal (NKX2-5 [1]) was 12.3 upbm affinity estimate (log intensity, higher = more binding, comparable within an allelic series), the binding signal (NKX2-6 [2]) was 11.6 upbm affinity estimate (log intensity, higher = more binding, comparable within an allelic series) and the binding signal (NKX2-6 [3]) was 13.3 upbm affinity estimate (log intensity, higher = more binding, comparable within an allelic series). For the same sequence, the binding signal (NKX2-6 [4]) was 10.6 upbm affinity estimate (log intensity, higher = more binding, comparable within an allelic series), the binding signal (NKX3-2 [14]) was 12.9 upbm affinity estimate (log intensity, higher = more binding, comparable within an allelic series) and the binding signal (NKX2-5 [5]) was 12.3 upbm affinity estimate (log intensity, higher = more binding, comparable within an allelic series). The binding signal (NKX3-2 [15]) was 12.9 upbm affinity estimate (log intensity, higher = more binding, comparable within an allelic series).

In the case of GTCCCAGA, the binding signal (NKX2-5 [1]) is reported as 8.89 upbm affinity estimate (log intensity, higher = more binding, comparable within an allelic series), the binding signal (NKX2-6 [3]) is reported as 9.24 upbm affinity estimate (log intensity, higher = more binding, comparable within an allelic series) and the binding signal (NKX2-6 [4]) is reported as 9.41 upbm affinity estimate (log intensity, higher = more binding, comparable within an allelic series). The binding signal (NKX2-5 [5]) was 8.98 upbm affinity estimate (log intensity, higher = more binding, comparable within an allelic series).

For CGTTCCGC, the binding signal (NKX2-5 [1]) was 8.99 upbm affinity estimate (log intensity, higher = more binding, comparable within an allelic series), the binding signal (NKX2-6 [3]) was 9.44 upbm affinity estimate (log intensity, higher = more binding, comparable within an allelic series) and the binding signal (NKX2-6 [4]) was 9.27 upbm affinity estimate (log intensity, higher = more binding, comparable within an allelic series). For the same sequence, the binding signal (NKX2-5 [5]) was 8.75 upbm affinity estimate (log intensity, higher = more binding, comparable within an allelic series).

In the case of AGCCCAGG, the binding signal (NKX2-5 [1]) is reported as 8.68 upbm affinity estimate (log intensity, higher = more binding, comparable within an allelic series), the binding signal (MSX2 [6]) is reported as 9.6 upbm affinity estimate (log intensity, higher = more binding, comparable within an allelic series) and the binding signal (MSX2 [8]) is reported as 9.67 upbm affinity estimate (log intensity, higher = more binding, comparable within an allelic series). The binding signal (MSX2 [12]) was 9.66 upbm affinity estimate (log intensity, higher = more binding, comparable within an allelic series), the binding signal (NKX3-2 [14]) was 10.1 upbm affinity estimate (log intensity, higher = more binding, comparable within an allelic series) and the binding signal (NKX2-5 [5]) was 8.63 upbm affinity estimate (log intensity, higher = more binding, comparable within an allelic series). For the same sequence, the binding signal (NKX3-2 [15]) was 10.1 upbm affinity estimate (log intensity, higher = more binding, comparable within an allelic series).

For ACTTAAGA, the binding signal (NKX2-5 [1]) was 12.3 upbm affinity estimate (log intensity, higher = more binding, comparable within an allelic series), the binding signal (NKX2-6 [3]) was 13.4 upbm affinity estimate (log intensity, higher = more binding, comparable within an allelic series) and the binding signal (NKX2-4) was 12.9 upbm affinity estimate (log intensity, higher = more binding, comparable within an allelic series). For the same sequence, the binding signal (NKX2-6 [4]) was 10.8 upbm affinity estimate (log intensity, higher = more binding, comparable within an allelic series).

In the case of AAGTGGCG, the binding signal (NKX2-5 [1]) is reported as 12.2 upbm affinity estimate (log intensity, higher = more binding, comparable within an allelic series), the binding signal (NKX2-6 [2]) is reported as 11.6 upbm affinity estimate (log intensity, higher = more binding, comparable within an allelic series) and the binding signal (NKX3-2 [14]) is reported as 12.7 upbm affinity estimate (log intensity, higher = more binding, comparable within an allelic series). For the same sequence, the binding signal (NKX2-5 [5]) was 12.2 upbm affinity estimate (log intensity, higher = more binding, comparable within an allelic series) and the binding signal (NKX3-2 [15]) was 12.8 upbm affinity estimate (log intensity, higher = more binding, comparable within an allelic series).

For AGCACTTG, the binding signal (NKX2-5 [1]) was 12.4 upbm affinity estimate (log intensity, higher = more binding, comparable within an allelic series), the binding signal (NKX2-6 [2]) was 11.6 upbm affinity estimate (log intensity, higher = more binding, comparable within an allelic series) and the binding signal (NKX2-4) was 13 upbm affinity estimate (log intensity, higher = more binding, comparable within an allelic series). The binding signal (NKX2-6 [4]) was 10.6 upbm affinity estimate (log intensity, higher = more binding, comparable within an allelic series) and the binding signal (NKX2-5 [5]) was 12.3 upbm affinity estimate (log intensity, higher = more binding, comparable within an allelic series).
